# Test results taken from the supplement of paper PMC7156485.
# ± gives the standard deviation of the averaged measurements.
# How the values were obtained:
# Conditions in all cases: concentration: 10 µM; 24 h
# HCC1569 [1] = assay: cell number relative to DMSO (% of DMSO); higher = more cells (less growth inhibition / toxicity)
# Outline: (§1)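 Cells were seeded at 800 per well in 384-well plates with RPMI containing 10% FBS; both HCC1569 and TDF lines were used. Compounds were added at 10 µM for 24 h at 37 °C, in triplicate, before fixation in 3.7% formaldehyde and staining with a rabbit anti-H1.0 antibody, an AlexaFluor 647 secondary and DAPI. H1.0 nuclear intensity or cell number is reported as percent of the plate control using the median of replicates, and HCC1569 values were smoothed for positional effects.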
# TDF [2] = assay: as above
# Outline: as §1
# TDF [3] = assay: H1.0 immunofluorescence intensity relative to DMSO (% of DMSO); higher = stronger H1.0 induction, active = 120 or more
# Outline: as §1
# HCC1569 [4] = assay: H1.0 immunofluorescence intensity relative to DMSO (% of DMSO); higher = stronger H1.0 induction, active = 140 or more
# Outline: as §1
# 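For H1.0 immunofluorescence intensity relative to DMSO in this document: TDF is a line of transformed human dermal fibroblasts of mesenchymal origin.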
# 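For cell number relative to DMSO in this document: TDF denotes transformed human dermal fibroblasts of mesenchymal origin.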
SMILES,cell number (HCC1569 [1]),cell number (TDF [2]),H1.0 immunofluorescence intensity (TDF [3]),H1.0 immunofluorescence intensity (HCC1569 [4])
Oc1cc(O)cc(C=Cc2ccc(O)c(O)c2)c1 [Piceatannol],90.4 ± 5.3,93.7 ± 4.5,97.2 (inactive),114 (inactive)
CCn1cc(C(=O)O)c(=O)c2cc(F)c(N3CCN(C)CC3)cc21.CS(=O)(=O)O.O.O [Pefloxacine mesylate dihydrate],103,111,96.4 (inactive),109 (inactive)
CC(CN(C)C)CN1c2ccccc2CCc2ccccc21.O=C(O)C=CC(=O)O (stereo unspecified) [Trimipramine maleate],106,106,102 (inactive),109 (inactive)
O=C(NCCCN1CCOCC1)c1cnn2c(-c3ccccc3)cc(-c3ccccc3)nc12,95.3,84.3,97.2 (inactive),119 (inactive)
CC(=O)CC/C=C(\C)CC/C=C(\C)CC/C=C(\C)CCC=C(C)C,100,96.2,104 (inactive),105 (inactive)
"CC=C1C2C=C(C)CC1(N)c1ccc(=O)[nH]c1C2 (single isomer, unassigned; (-)) [(-)-Huperazine]",98.2,100,98.9 (inactive),84.1 (inactive)
"O=Nc1ccc2oc(=O)ccc2c1 [6-Nitroso-1,2-benzopyrone]",100,103,92.2 (inactive),101 (inactive)
COc1cc(C)c(C=CC(C)=CC=CC(C)=CC(=O)O)c(C)c1C [Acitretin],98.5,108,90.1 (inactive),126 (inactive)
CC12CCC3c4ccc(O)cc4CCC3C1CCC2O (stereo unspecified) [Estradiol],94.6,93.8,97.6 (inactive),121 (inactive)
O=c1c(O)c(-c2ccc(O)cc2O)oc2cc(O)cc(O)c12 [Morin],99.7,94,89.4 (inactive),98.5 (inactive)
O=C(O)CCCC=CCC1C(=O)CC(O)C1C=CC(O)CCc1ccccc1 (stereo unspecified) [17-Phenyl-trinor-prostaglanding E2],105,102,106 (inactive),97.5 (inactive)
CCCCS(=N)(=O)CCC(N)C(=O)O (stereo unspecified) [Buthionine sulfoximine],95.9,116,89.1 (inactive),92.6 (inactive)
C=CC(C)(O)CCC1C(=C)CCC2C(C)(C)CCCC12C (stereo unspecified) [Manool],104,87.8,99.4 (inactive),90.8 (inactive)
CN(C)CCCN1c2ccccc2CCc2ccccc21.Cl [Imipramine hydrochloride],108,98.4,97.2 (inactive),105 (inactive)
O=C1NC(=O)C(c2ccccc2[N+](=O)[O-])=C1Nc1ccc(O)c(Cl)c1,96.8,107,97.8 (inactive),111 (inactive)
CC(=O)NC(Cc1c[nH]c2ccccc12)C(=O)OCc1cc(C(F)(F)F)cc(C(F)(F)F)c1 (stereo unspecified),102,103,93.2 (inactive),90.8 (inactive)
CCc1cccc(N(C)C(N)=Nc2cccc3ccccc23)c1.Cl,87.1,90,115 (inactive),95.9 (inactive)
CC#N.Nc1nc(Nc2ccc(S(N)(=O)=O)cc2)nn1C(=O)c1c(F)cccc1F [Aurora Kinase/Cdk Inhibitor],62,39.5,98.1 (inactive),83.7 (inactive)
O=C([O-])C=CC(O)c1ccc(Cl)cc1.[Na+] (stereo unspecified),105,97.4,95.7 (inactive),92.9 (inactive)
"CCCCCCCC(=O)c1c(O)cc(O)cc1CC(=O)OCC [ethyl (3,5-dihydroxy-2-octanoylphenyl)acetate]",104,106,96.7 (inactive),121 (inactive)
NC(=O)N1c2ccccc2CC(=O)c2ccccc21 [Oxcarbazepine],103,108,93.7 (inactive),110 (inactive)
O=C(COc1ccc(C(=O)c2ccccc2)cc1)NC1CCN(Cc2ccccc2)CC1 [2-(4-benzoylphenoxy)-N-(1-benzyl-4-piperidinyl)acetamide],81.9,78.3,118 (inactive),158 (active)
Cl.Clc1ccc(Cn2c(CN3CCCC3)nc3ccccc32)cc1 [Clemizole hydrochloride],99,112,93.5 (inactive),90.7 (inactive)
CC(C)=CCCC(C)=CCCC(C)=CCCC(C)=CCCC(C)=CCCC(C)=CCCC(C)=CCCC(C)=CCCC(C)=CCO [Solanesol],104,97.8,89.9 (inactive),93.9 (inactive)
